# Measurements published in PubChem BioAssay (NCI).
# Several values for one entry are separate records, joined by “and”; a condition that tells them apart may be missing. Identical values can stand only once. The panel holds about 83,000 compounds, 20% with a hit somewhere; the sample as a whole holds those more often.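 Step 1: grow cells in 96-well plates. Step 2: add test compound at a single concentration. Step 3: incubate 48 h. Step 4: record percent growth.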 Activity calls are given as the source filed them. Rule for the calls: active = growth percent below 10; inactive = the rest.
# Tests used:
# Test in all cases: NCI-60 one-dose screen, 48 h (100 = growth as untreated, 0 = no growth, -100 = all killed)
# Conditions in all cases: 10 µM unless noted
# NCI-H23 lung = tested on: NCI-H23 lung
# NCI-H226 lung = tested on: NCI-H226 lung
# NCI-H322M lung = tested on: NCI-H322M lung
# HOP-62 NSCLC = tested on: HOP-62 NSCLC
# NCI-H460 lung = tested on: NCI-H460 lung
# HOP-92 NSCLC = tested on: HOP-92 NSCLC
# NCI-H522 lung = tested on: NCI-H522 lung
# A549/ATCC NSCLC = tested on: A549/ATCC NSCLC
# 786-0 renal = tested on: 786-0 renal
# COLO 205 colon = tested on: COLO 205 colon
# DU-145 prostate = tested on: DU-145 prostate
# K-562 leukemia = tested on: K-562 leukemia
# MALME-3M melanoma = tested on: MALME-3M melanoma
# MDA-MB-231 breast = tested on: MDA-MB-231 breast
# RXF 393 renal = tested on: RXF 393 renal
# SF-268 CNS = tested on: SF-268 CNS
# SF-295 CNS = tested on: SF-295 CNS
# SF-539 CNS = tested on: SF-539 CNS
# UACC-257 melanoma = tested on: UACC-257 melanoma
# M14 melanoma = tested on: M14 melanoma
SMILES,growth (NCI-H23 lung),growth (NCI-H226 lung),growth (NCI-H322M lung),growth (HOP-62 NSCLC),growth (NCI-H460 lung),growth (HOP-92 NSCLC),growth (NCI-H522 lung),growth (A549/ATCC NSCLC),growth (786-0 renal),growth (COLO 205 colon),growth (DU-145 prostate),growth (K-562 leukemia),growth (MALME-3M melanoma),growth (MDA-MB-231 breast),growth (RXF 393 renal),growth (SF-268 CNS),growth (SF-295 CNS),growth (SF-539 CNS),growth (UACC-257 melanoma),growth (M14 melanoma)
Nc1nc2ncc(CNc3ccc(C(=O)N[C@@H](CCc4nn[nH]n4)C(=O)O)cc3)nc2c(=O)[nH]1,95.7% (inactive) and 95.5% (inactive),98.7% (inactive) and 93.8% (inactive),103% (inactive) and 102% (inactive),103% (inactive) and 92.1% (inactive),100% (inactive) and 101% (inactive),93.4% (inactive) and 78.5% (inactive),101% (inactive) and 84.6% (inactive),106% (inactive) and 95.3% (inactive),106% (inactive) and 109% (inactive),107% (inactive) and 110% (inactive),99.4% (inactive) and 110% (inactive),90.7% (inactive),96.9% (inactive) and 104% (inactive),110% (inactive) and 99.7% (inactive),104% (inactive) and 96.3% (inactive),98% (inactive) and 99.5% (inactive),98.6% (inactive) and 100% (inactive),91% (inactive) and 110% (inactive),106% (inactive) and 91.8% (inactive),
CC(C)C(=O)Nc1ccc([N+](=O)[O-])c(C(F)(F)F)c1,89.5% (inactive) and 93.9% (inactive),72.5% (inactive) and 82.8% (inactive),104% (inactive) and 113% (inactive),94.9% (inactive) and 84.2% (inactive),83.8% (inactive) and 109% (inactive),53.9% (inactive) and 91.1% (inactive),79.2% (inactive) and 79.1% (inactive),81.4% (inactive) and 103% (inactive),96.4% (inactive) and 87.2% (inactive),93.5% (inactive) and 117% (inactive),74% (inactive) and 113% (inactive),57.1% (inactive) and 62.1% (inactive),83.3% (inactive) and 88% (inactive),84.7% (inactive) and 102% (inactive),104% (inactive),88.6% (inactive) and 102% (inactive),76.7% (inactive) and 92% (inactive),96.9% (inactive) and 92.7% (inactive),108% (inactive) and 112% (inactive),98.9% (inactive) and 92.9% (inactive)
CC(C)(C)c1ccc(O)c(CNC2CCCCC2)c1,96.6% (inactive) and 90.8% (inactive),96.5% (inactive) and 81.2% (inactive),97.6% (inactive) and 100% (inactive),119% (inactive) and 88.9% (inactive),103% (inactive) and 93.6% (inactive),72.4% (inactive) and 84.3% (inactive),102% (inactive) and 84.8% (inactive),99.2% (inactive) and 84.7% (inactive),96.1% (inactive) and 80.4% (inactive),9.74% (active) and 107% (inactive),130% (inactive) and 108% (inactive),48.7% (inactive) and 75.4% (inactive),115% (inactive) and 97.9% (inactive),101% (inactive) and 97.2% (inactive),96.5% (inactive) and 59.5% (inactive),114% (inactive) and 96.8% (inactive),104% (inactive),114% (inactive) and 95.6% (inactive),108% (inactive) and 95.2% (inactive),87.1% (inactive) and 101% (inactive)
Oc1ccccc1C=NCC1CCC(CN=Cc2ccccc2O)CC1 (configuration not stated),78.9% (inactive),101% (inactive),80.3% (inactive),94.5% (inactive),41.7% (inactive),104% (inactive),57.7% (inactive),92.2% (inactive),108% (inactive),97.3% (inactive),3.17% (active),99.4% (inactive),113% (inactive),101% (inactive),76.4% (inactive),93.9% (inactive),71.6% (inactive),100% (inactive),102% (inactive),
COc1cc(Nc2nc3ccccc3nc2NS(=O)(=O)c2ccc(NC(=O)c3ccc(C)c(OC)c3)cc2)cc(OC)c1,48.3% (inactive) and 19.8% (inactive),70.8% (inactive) and 6.54% (active),49.3% (inactive) and -6.86% (active),44.1% (inactive) and -1.64% (active),44.4% (inactive) and 10.5% (inactive),-26.5% (active),40.9% (inactive) and 2.82% (active),50.2% (inactive) and -9.71% (active),69.5% (inactive) and -19.2% (active),66% (inactive) and -11.6% (active),63.2% (inactive) and 12.9% (inactive),63% (inactive) and 29.3% (inactive),30.7% (inactive) and -18.6% (active),77.2% (inactive) and 13.5% (inactive),75.1% (inactive) and -38.8% (active),54.8% (inactive) and 18.2% (inactive),41.7% (inactive) and -32.8% (active),62.7% (inactive) and -35.7% (active),74.7% (inactive) and -18.8% (active),
